Compounds with a hit are over-represented: about 3.6% of the library has one in this group of screens.
Mm-Cpn inhibitor = blocks the Methanococcus maripaludis chaperonin Mm-Cpn; purified Mm-Cpn ATPase, ADP Transcreener TR-FRET; Potency, µM (top dose mostly 76.9 µM), inactives show top-dose activity, negative = inhibition, actives largely listed as inhibitors; 330,000 compounds, 0.031% hits; AID 504842; further: on the % scale 0 is the no-effect control and ±100 the full control effect; nearly all actives have a fitted effect of over 80% in size
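Reaction buffer contained 30 mM Tris pH 7.4, 100 mM KCl, 5 mM MgCl2 and 1 mM DTT. Mm-CPN (25 nM final) hydrolysed 10 uM ATP over 30 min at 37°C; ADP was read by HTRF.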
ClpP mod = qHTS Assay for Activators of ClpP; ATP-dependent Clp protease proteolytic subunit (Bacillus subtilis (strain 168)), P80244; purified B. subtilis ClpP, FRET peptide cleavage, 20 min; Potency, µM (doses to about 57.5 µM), inactives show top-dose activity change, negative = active; 340,000 compounds, 1.9% hits; active means well fitted falling curve with a large enough effect; inconclusive means small, poorly fitted or top-dose-only effect; inactive means no such curve, though single readings can be large or run the other way; further: the source files actives as falling curves though it sought activators and does not explain the sign; nearly all actives have a fitted effect of over 65% in size
Target sequence (P80244 whole entry, looked up): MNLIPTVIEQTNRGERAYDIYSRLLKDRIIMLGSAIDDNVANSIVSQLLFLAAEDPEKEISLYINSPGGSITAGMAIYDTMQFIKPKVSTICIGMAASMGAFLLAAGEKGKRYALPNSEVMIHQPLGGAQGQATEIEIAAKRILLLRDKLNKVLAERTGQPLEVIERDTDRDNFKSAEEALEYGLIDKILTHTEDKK
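Buffer: 100 mM Tris/HCl pH8, 100 mM KCl, 0.05% low protease BSA, 2.5% glycerol, 0.01% Tween-20. ClpP 10 microg/mL final; 20 min RT; delta FRET normalized to ADEP and DMSO controls.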
TDP-43 yeast inh = rescues yeast growth from TDP-43 toxicity. TDP-43 expressing yeast growth rescue, BacTiter-Glo, 24 h. Potency, µM (highest dose often 46.1 µM), for inactives: top-dose growth rescue (activation), actives largely listed as activators. 410,000 compounds, 1.8% hits; further: % of control where 0% means no effect; nearly all actives have a fitted effect of over 50% in size
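Growth rescue of TDP-43-toxic yeast measured as ATP luminescence (BacTiter-Glo). Cells grown to mid-log in raffinose, induced in galactose at OD600=0.02, exposed to compound 24 hr at 30 deg C.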
aSyn yeast inh = rescues yeast growth from alpha-synuclein toxicity; Yeast expressing alpha-synuclein, growth rescue, BacTiter-Glo, 24 h; Potency, µM (top dose mostly 46.1 µM), inactives show at the highest dose growth rescue (activation), actives largely listed as activators; 370,000 compounds, 0.14% hits; AID 652106; further: % of control where 0% means no effect; nearly all actives have a fitted effect of over 65% in size
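Screening used galactose-induced yeast with toxic alpha-synuclein levels, exposed to compound for 24 hr at 30 deg C. Cell growth, read with BacTiter-Glo luminescence, gave the measured signal.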
FUS yeast rescue = FUS proteinopathy suppression in yeast; 390,000 compounds, 0.24% hits; Potency, µM (doses to about 76.6 µM), usual class: activators; AID 1347120; S. cerevisiae FUS-expressing, growth rescue, OD600, 24 h;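 further: plate controls were DMSO vehicle for no effect and reference control for full effect; nearly all actives have a fitted effect of over 55% in size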
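Yeast FUS proteinopathy model; galactose-induced FUS (2%), starting OD 0.005. Cpds in dilution series, 24hr, 30C, 99% humidity. Abs 600 nm growth. Pos ctrl CP55940 (top 92uM final); neg ctrl DMSO.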
Abeta yeast res = restores growth of yeast expressing A-beta42 peptide; yeast expressing A-beta42, growth rescue, OD600, 48 h; response scale: 0% DMSO, 100% iron-clioquinol control; Potency, µM (titrated, usually from 46.1 µM), hits mostly activators; AID 1347071; 410,000 compounds, 0.063% hits; further: nearly all actives have a fitted effect of over 55% in size
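Growth rescue measured by 600 nm absorbance after 48 h yeast culture at 30 C with compound. Values normalized between DMSO and an equimolar ferric chloride plus clioquinol control.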
Numbers without * were called inactive; i = inactive; ? = inconclusive; . = no result shown; ! = not active in a repeat; [ ] = another dose, or the depositor's remark. Unless noted, the call rests on the fitted dose curve; in most records, active means well fitted curve in the direction sought with a large enough effect; inconclusive means small, poorly fitted or top-dose-only effect, or another doubt; inactive means no such curve, though single readings can be large; an effect the other way counts as inactive or inconclusive. Potency means the concentration at half of the fitted maximal effect.

SMILES	Mm-Cpn inhibitor	ClpP mod	TDP-43 yeast inh	aSyn yeast inh	FUS yeast rescue	Abeta yeast res
O=C(NCCc1csc(-c2ccc(F)cc2)n1)c1ccc(Br)o1	.	-0.9%	?	.	i	i
CCN(CC)c1ccc(/C=C/c2ccc3ccccc3n2)cc1	.	-1.0%	.	-66.8%	.	.
Cc1ccc(-c2ccccc2)n1-c1ccc(C(=O)O)cc1	1.4%	-1.6%	12.6µM*	-26.2%	i	i
OC(CBr)C[n+]1cc(Br)cc2ccccc21 (stereo not drawn)	.	-12.4%	.	-9.5%	.	.
O=C1c2ccccc2-c2onc3ccc(Oc4ccccc4)c1c23	-1.3%	0.7%	7.08µM*	?	.	i
COc1cccc(CNC(=O)c2cccc(S(=O)(=O)N3CCN(C)CC3)c2)c1	-0.4%	-4.1%	-3.4%	-0.8%	i	i
Cc1oc(-c2ccccc2Cl)nc1CS(=O)(=O)CC(=O)NC(C)CCc1ccccc1 (stereo not drawn)	.	-1.0%	?	.	i	i
CSc1nn(Cc2cccc(Cl)c2)c(N(C(C)=O)C(C)=O)c1S(=O)(=O)c1ccccc1	.	-0.9%	11.2µM*	.	i	i
O=S(=O)(NCc1ccc2c(c1)OCO2)c1ccc2oc3ccccc3c2c1	.	-3.8%	-4.6%	1.1%	i	i
CCC(C)[C@@H](NC(=O)OC(C)(C)C)c1nnc(S(=O)(=O)Cc2cccc(C)c2)o1 (stereo partly drawn)	-0.9%	-6.4%	7.94µM*	6.9%	i	i
COc1ccc(-c2[nH]c(-c3cccc(OC)c3)nc2SCC(=O)NC2CCCC2)cc1	-1.3%	25.1µM*!	12.7%	1.9%	i	i
COC(=O)c1sccc1-c1ccc(/C=N/OC(=O)c2ccccc2)o1	-16.7%	31.6µM*	25.3%	-3.0%	i	i
COc1cc2cc(C(=O)O)[nH]c2c(OC)c1OC	1.9%[15.4 µM]	28.2µM*	0.0%	-1.4%	i	i
CC(C)Cn1c(N)c(C(=O)NCCN2CCOCC2)c2nc3ccccc3nc21	-1.1%	28.2µM*	-8.9%	4.1%	i	i
Clc1ccc2c(c1)c1ccccc1n2CN1CCOCC1	-29.3%	-8.4%	?	-4.5%	i	i
CCc1ccc(C2=CC(c3c(F)cccc3Cl)n3c(nc4ccccc43)N2)cc1 (stereo not drawn)	.	0.0%	?	.	?	i
COc1cccc(CNC(=O)CCCCCn2c(=O)[nH]c3cc(OC)c(OC)cc3c2=O)c1	.	4.5%	-2.1%	.	i	i
COC(=O)c1ccccc1NC(=O)c1ccc(-c2nc(COc3ccccc3)c(C)o2)cc1	.	-7.2%	8.2%	.	i	i
COc1cc2ccccc2cc1C(=O)NC1CCCC1	-2.4%	0.3%	12.6µM*	0.9%	i	i
CCOC(=O)[C@]12CCCC=C1N(Cc1ccc(OC)cc1)C(=O)[C@@H]2CC(=O)N1CCCC1	.	.	.	.	i	.
CCSc1ncnc2nc[nH]c12	.	2.5%	.	?	.	.
Cc1cccc(C)c1-n1nnnc1C(C)(C)N1CCN(N=O)CC1	-0.6%	.	5.8%	2.0%	i	i
Cc1ccc(C(=O)NCC(=O)N(C)Cc2ccc(Cl)cc2Cl)s1	-2.4%	1.7%	8.91µM*	19.1%	i	i
COc1ccc(Nc2nc(N)c(C(=O)c3ccc(OC)cc3)s2)cc1	-1.9%	.	-8.5%	-7.9%	i	i
CC(CC(=O)Nc1cccc(Cl)c1)c1ccccc1 (stereo not drawn)	-1.8%	14.1µM*	?	0.6%	i	i
SMILES	Mm-Cpn inhibitor	ClpP mod	TDP-43 yeast inh	aSyn yeast inh	FUS yeast rescue	Abeta yeast res
Cn1ncc2c(NCc3cccc(Cl)c3)ncnc21	.	-0.6%	14.1µM*	.	i	i
CCn1c(C)c(C)c2cc(C(=O)N3CCc4ccccc4C3)ccc21	-5.4%	-8.9%	20µM*	25.5%	i	.
CCCCNC(=O)/C(C#N)=C/c1ccc2c(c1)OCCO2	0.2%	25.1µM*	3.0%	11.1%	i	i
COC(=O)CN(c1ccccn1)S(=O)(=O)c1ccccc1	-2.1%	11.2µM*	-14.0%	-3.1%	i	i
Nc1c2c(nc3ccccc13)N(c1ccccc1)CC2	-5.9%	15.8µM*	-7.0%	5.5%	i	i
O=C(c1ccccc1F)N1CCN(c2cnn(-c3cccc(Cl)c3)c(=O)c2Cl)CC1	-18.4%	.	20µM*	-3.0%	i	i
CC(C)(C)CC(C)(C)N=C1Nc2ccc([N+](=O)[O-])cc2N[C@]12C[C@H]1CCCC(=O)N3CC[C@@H](C2)[C@@H]13	.	3.9%	.	.	.	.
Cc1ccc(N2CCN(C(=O)c3cnc(N4CCCCC4)c4ccccc34)CC2)c(C)c1	.	35.5µM*	25.3%	.	?	?
CCN(C(=O)Nc1cn(CC(C)C)c(=O)c2ccccc12)c1cc(C)ccc1C	.	?	19.8%	-0.2%	i	i
Cc1ccc(Cl)cc1N1CCN(C(=O)c2ccc3nc(N4CCC(C)CC4)sc3c2)CC1	.	-4.8%	3.1%	.	?	i
COc1cc(/C=C(\C#N)C(N)=O)ccc1OS(=O)(=O)c1ccc(C)cc1	3.3%	-1.3%	17.8µM*	-5.7%	i	i
CCc1ccccc1Nc1cc(C(=O)NC2CCC(C)CC2)c2ccccc2n1 (stereo not drawn)	.	205.3%	29.2%	.	i	i
Cc1cc(C)nc(SCc2nnc(SCC(=O)Nc3c(C)cccc3C)o2)n1	1.7%	-1.2%	-4.2%	1.6%	i	i
CC1CCN(c2oc(-c3ccco3)nc2S(=O)(=O)c2ccccc2)CC1	-2.5%	0.7%	15.8µM*	-5.0%	i	i
Cc1nnc(C)n1N=Cc1ccc(O)cc1O	.	.	.	.	i	.
COc1cccc(CNC(=O)COc2ccc(C(=O)c3ccccc3)cc2)c1	-1.6%	-10.0%	35.5µM*	-48.0%	i	?
Cn1nc(C(F)(F)F)c(C(=O)Nc2ccc(F)cc2F)c1Cl	-3.0%	.	-1.7%	-6.3%	i	i
Cc1ccc(C)c(CN2C(=O)c3ccccc3S(=O)(=O)c3ccc(C(=O)N4CCCC4)cc32)c1	.	1.5%	21.6%	.	?	i
O=C(NCC(=O)N1CCN(S(=O)(=O)c2ccccc2F)CC1)c1ccc2c(c1)OCO2	0.9%	.	-12.6%	-4.4%	i	i
Cc1cc(C)n(-c2nc3ccccc3[nH]c2=O)n1	-0.6%	28.2µM*	-12.5%	-0.3%	i	i
O=C(Nc1ccccc1F)c1ccc(CSc2ccccc2)o1	2.8%	0.5%	12.6µM*	-13.0%	i	i
O=C(CSc1cccc[n+]1[O-])CSc1cccc[n+]1[O-]	-2.0%	.	3.55µM*	?	i	?
